LGR2 antag: blocks bursicon-induced cAMP signaling via Drosophila LGR2. HEK293 LGR2, CRE-luciferase, bursicon-stimulated, 4 h. inhibition, % at 9.99 µM. 380,000 tested, 0.35% active. AID 720647;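 active = drop in luminescence signal, shown as inhibition above about 50% in the replicate tests, limit read from the data, passing the limit was not always enough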;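 also: agonist challenge used bursicon conditioned medium at about half maximal strength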
CF NFkB block: inhibitors of cystic fibrosis induced NF-kB; KKLEB NF-kB-GFP reporter, PAF-induced, GFP fluorescence overnight; inhibition, % at 5 µM; 360,000 tested, 0.86% active;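 active = at least 50% inhibition at 5 µM, scaled per plate between neutral and stimulator controls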;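 also: PAF is a Pseudomonas aeruginosa culture filtrate used as stimulus; plate controls were PAF-stimulated DMSO wells for no effect and unstimulated DMSO wells for full effect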
HSP90 refold inh: blocks HSP90-mediated luciferase refolding in reticulocyte lysate; Rabbit reticulocyte lysate, luciferase refolding luminescence, 3 h; 290,000 tested, 0.91% active; inhibition, % at 5.6 µM;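 active = inhibition above the screen-wide mean plus 3 SD, computed separately per campaign, cut at about 16% in these data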;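 also: 0% = DMSO wells and 100% = 60 µM geldanamycin wells; inhibitors lower the luminescence because luciferase stays unfolded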
Peg3 promoter: Peg3 promoter activity inhibition | HeLa PEG-Prom luciferase reporter, luminescence, overnight | inhibition, % at 20 µM | AID 588405 | 360,000 tested, 1.7% active;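 active = inhibition of at least 50% at 20 µM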
Mdm2-MdmX inh: inhibitors of human Mdm2/MdmX interaction. 330,000 tested, 3% active. O15151+Q00987. inhibition, % at 8 µM. SaOS-2 split-luciferase Mdm2/MdmX complementation, luminescence. AID 485346;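 active = inhibition of at least 50% at 8 µM in the primary screen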
Target sequence (O15151 whole entry, looked up): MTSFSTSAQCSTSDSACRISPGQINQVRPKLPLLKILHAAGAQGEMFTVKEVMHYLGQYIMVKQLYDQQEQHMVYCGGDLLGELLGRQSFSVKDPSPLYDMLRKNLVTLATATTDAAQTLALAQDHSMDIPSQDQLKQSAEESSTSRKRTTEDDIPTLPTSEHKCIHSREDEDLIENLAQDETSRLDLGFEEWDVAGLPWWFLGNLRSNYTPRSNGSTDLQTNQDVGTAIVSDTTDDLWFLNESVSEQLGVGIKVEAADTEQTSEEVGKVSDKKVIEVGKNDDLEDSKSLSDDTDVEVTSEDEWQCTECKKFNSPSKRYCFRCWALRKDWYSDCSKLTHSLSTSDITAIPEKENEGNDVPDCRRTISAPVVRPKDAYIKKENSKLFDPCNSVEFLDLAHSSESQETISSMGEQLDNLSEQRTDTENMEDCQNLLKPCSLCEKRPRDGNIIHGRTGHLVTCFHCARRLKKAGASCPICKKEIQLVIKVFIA
Target sequence (Q00987 whole entry, looked up): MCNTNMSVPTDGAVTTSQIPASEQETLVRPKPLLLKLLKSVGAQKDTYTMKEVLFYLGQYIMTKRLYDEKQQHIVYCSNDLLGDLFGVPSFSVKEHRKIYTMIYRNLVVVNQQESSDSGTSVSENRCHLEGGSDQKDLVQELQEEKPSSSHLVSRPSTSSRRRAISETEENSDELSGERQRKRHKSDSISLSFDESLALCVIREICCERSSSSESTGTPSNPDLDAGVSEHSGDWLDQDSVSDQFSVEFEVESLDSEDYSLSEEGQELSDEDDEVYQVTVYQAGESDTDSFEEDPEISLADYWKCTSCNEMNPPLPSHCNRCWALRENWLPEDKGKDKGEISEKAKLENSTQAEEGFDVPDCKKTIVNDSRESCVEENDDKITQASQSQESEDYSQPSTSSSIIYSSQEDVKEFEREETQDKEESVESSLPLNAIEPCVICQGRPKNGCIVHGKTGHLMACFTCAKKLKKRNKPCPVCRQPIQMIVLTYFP
KKLEB tox: counter-screen for CF NF-kB inhibitors: cytotoxicity | AID 602141 | activity change (cytotoxicity), % at 5 µM | KKLEB CF airway cells viability, ATPlite luminescence, overnight; stronger effect = lower value; cells stimulated with P. aeruginosa culture filtrate | 360,000 tested, 0.36% active;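 active = corrected activity change at or below -50% at 5 µM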
* = called active by the depositor; x = not tested or not shown. Compounds with a hit are over-represented: about 3.6% of the library has one in this group of screens.

SMILES | LGR2 antag | CF NFkB block | HSP90 refold inh | Peg3 promoter | Mdm2-MdmX inh | KKLEB tox
COc1cccc2c(C)nc(Nc3nc(CSc4nnc(C)s4)cc(=O)[nH]3)nc12 | x | -5 | 4 | 76* | 27 | 11
O=c1ccc2ccccc2c2ccccc12 | 3 | 65* | x | 103* | x | 3
CCN1CCN(CCNC(=O)c2ccc(/C=C3/Sc4ccccc4N(Cc4ccccc4C)C3=O)cc2)CC1 | 48 | 43 | 3 | 87* | x | -77*
COc1ccc(C(=O)NNC(=S)NC(=O)c2ccco2)cc1 | x | -4 | -2 | 7 | 11 | 0
CCCNC(=O)C[C@@H]1CC[C@@H]2[C@H](COc3ccc(NC(=O)c4ccc(C(F)(F)F)cc4)cc3C(=O)N2C)O1 | 7 | x | x | x | x | x
Cc1ccc(SCC(=O)OCC(=O)N(CCC#N)c2ccccc2)cc1C | 21 | -1 | x | -9 | 7 | 4
COc1cccc(S(=O)(=O)N[C@@H]2CC[C@@H](CC(=O)NCc3ccccc3)O[C@@H]2CO)c1 | -13 | x | x | x | x | x
Cc1[nH]c2ccccc2c1C(=O)CCl | 10 | 64* | -1 | 93* | x | -4
CC(Nc1ccccc1CO)C(=O)Nc1cccc(Cl)c1Cl (configuration not stated) | 23 | 20 | -1 | 52* | 6 | -9
Cc1cc(NC(=S)NC(=O)c2ccccc2)ccc1-c1cc2ccccc2oc1=O | 20 | 56* | -3 | 0 | 42 | -61*
Cc1noc(C)c1NC(=O)NCC[C@H]1CC[C@@H](NC(=O)c2ccncc2)[C@H](CO)O1 | 13 | x | x | x | x | x
CCOC(=O)c1sc(NC(=O)Nc2ccccc2)cc1C | x | 28 | -3 | -231 | -163 | -51*
Fc1ccc(-n2nnc(-c3cccnc3Cl)n2)cc1 | -12 | -9 | 10 | -261 | -176 | -12
O=C1ON=C(c2ccccc2)/C1=C/c1ccc(-c2ccccc2[N+](=O)[O-])o1 | -2 | 40 | 0 | 103* | x | -18
CCOc1cc([C@@H]2C[C@H]3CN(c4ccccc4)C(=O)[C@]34CCCN24)ccc1OC | 9 | 5 | -1 | 98* | -7 | 8
Cc1ccc(/C=c2\sc3n(c2=O)CN(c2ccc(Br)cc2)CN=3)o1 | x | -16 | 0 | -35 | 23 | 12
O=[N+]([O-])c1ccc(/C=N/Nc2nc(-c3ccccc3)c3cc(Br)ccc3n2)o1 | x | -22 | 2 | 62* | 34 | 3
CCOC(=O)c1sc2nc(CSc3ccccc3)nc(N3CCC(C(N)=O)CC3)c2c1C | 1 | 4 | 0 | 26 | 30 | -15
O=[N+]([O-])c1ccc(C[n+]2cccc3c4ccccc4ccc32)cc1 | -4 | -16 | -4 | 3 | 19 | -6
CC(=O)c1cccc(NC(=O)CSc2ncc(C(=O)Nc3ccccc3)c(=O)n2C)c1 | 1 | 15 | x | 110* | 14 | -1
CC(C)(C)NCC(=Cc1ccccc1)C(=O)c1ccccc1 | 72* | 4 | x | 101* | x | -13
CO[C@H]1CN(C)C(=O)c2ccc(NC(=O)C3CC3)cc2OC[C@H](C)N(C(=O)CN(C)C)C[C@@H]1C | -10 | x | x | x | x | x
COc1ccc(-c2cc3ccc(OC)cc3cn2)cc1 | 67* | -23 | x | -126 | 10 | -48
O=C(/C=C\Nc1ccc2c(c1)OCO2)c1cccs1 | -68 | 0 | 1 | 4 | -173 | -39
Cc1cccc(C(=O)O/N=C(\N)Cc2cccc3ccccc23)c1 | x | 12 | 17* | 15 | 39 | -2
SMILES | LGR2 antag | CF NFkB block | HSP90 refold inh | Peg3 promoter | Mdm2-MdmX inh | KKLEB tox
CCc1cccc(CC)c1NC(=O)/C(C#N)=C/c1ccccc1C(F)(F)F | 41 | 69* | -1 | 107* | 45 | -56*
Cc1c(C2(O)CCCCC2)[nH]c2ccccc12 | 1 | x | x | x | x | x
CCCCNc1c(-c2cccc(-c3cc(C(C)=O)cs3)c2)nc2cc(C)ccn12 | 23 | 10 | x | 60* | 35 | -10
CC1=C(C(=O)Nc2ccc(C)cc2C)C(c2cccc([N+](=O)[O-])c2)n2nc(C(=O)OC(C)C)nc2N1 (configuration not stated) | 19 | -14 | -1 | 81* | 1 | -25
COc1cccc(C(=O)N/N=C(\C)c2ccc(NC(=O)Cc3ccccc3)cc2)c1OC | -11 | -15 | -5 | -24 | -17 | 16
COc1ccc(S(=O)(=O)Nc2ccccc2C)cc1 | x | 7 | -1 | 31 | 29 | 0

Source: PubChem
